# Screening results from PubChem.
# An excerpt weighted towards active compounds, which were near 4.1% of everything screened.
# GDH-TPI counter – counter-screen for M. tuberculosis FBA inhibitors: GDH-TPI coupled enzymes; inhibition, % at 4.8 µM; AID 588335; GDH-TPI coupled enzyme counterscreen, NADH absorbance; hit rate 1.2% among 360,000; in the data active = inhibition above about 30%;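 note: 0% = DMSO wells and 100% = wells lacking the enzyme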
# FBA Mtb inh – Mtb fructose-bisphosphate aldolase inhibition; P9WQA3; inhibition, % at 1 µM; purified M. tuberculosis FBA, fluorescence read-out; hit rate 2.3% among 360,000; AID 588726; in the data active = inhibition above about 27%;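 note: 0% = vehicle and 100% = reference inhibitor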
# Rv3671c protease – Rv3671c (M. tuberculosis) protease inhibition; hit rate 0.048% among 320,000; P9WHR9; inhibition, % at 5.96 µM; AID 2606; in the data active = inhibition above about 38%;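 note: extracellular domain of Rv3671c used as enzyme; 0% = enzyme with DMSO and 100% = no enzyme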
# Target sequence (P9WHR9 whole entry, looked up, the tested form may be a part): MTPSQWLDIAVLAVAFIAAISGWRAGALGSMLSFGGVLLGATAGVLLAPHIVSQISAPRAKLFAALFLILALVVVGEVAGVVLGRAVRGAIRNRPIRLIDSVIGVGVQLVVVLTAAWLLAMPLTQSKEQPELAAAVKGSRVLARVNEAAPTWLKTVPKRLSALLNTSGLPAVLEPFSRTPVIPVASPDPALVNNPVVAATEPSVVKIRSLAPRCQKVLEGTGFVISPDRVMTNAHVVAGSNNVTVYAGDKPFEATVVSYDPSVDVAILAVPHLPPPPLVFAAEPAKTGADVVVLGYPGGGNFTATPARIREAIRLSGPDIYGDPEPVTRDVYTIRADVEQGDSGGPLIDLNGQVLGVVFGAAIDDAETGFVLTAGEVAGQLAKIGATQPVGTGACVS
# Vc quorum ag – induces V. cholerae light production without autoinducers; activation, % at 18.7 µM; hit rate 0.16% among 350,000; V. cholerae BH1578 lux reporter, luminescence, 6 h; in the data active = activation mostly above about 9.7%, no sharp cut-off
# RecA intein inh – blocks M. tuberculosis RecA intein splicing; inhibition, % (no concentration beside the values); P9WHJ3; hit rate 0.75% among 290,000; AID 2221; cell-free RecA intein splicing, fluorescence; in the data active = inhibition above about 30%;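 note: 0% = vehicle wells and 100% = reference inhibitor control wells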
# UGM FP inh – blocks M. tuberculosis UGM enzyme; hit rate 0.06% among 320,000; P9WIQ1; AID 504406; inhibition, % at 10 µM; purified UGM, fluorescence polarization probe displacement; in the data active = inhibition above about 10%, passing the limit was not always enough
# Numbers without * were called inactive; i = inactive; · = no result shown; + = active, no number.
SMILES,GDH-TPI counter,FBA Mtb inh,Rv3671c protease,Vc quorum ag,RecA intein inh,UGM FP inh
CC(C)C(OC(=O)CN1C(=O)c2ccccc2C1=O)C(=O)NC1CCCCC1 (centres undefined),13,1,-14,0,-7,1
CCc1c(C)c2ccc(OCC(=O)OC(C)C)c(C)c2oc1=O,4,11,0,i,1,-2
CC(=O)c1ccc(N2CCN(c3ccc(C(N)=O)cc3[N+](=O)[O-])CC2)cc1,33*,-9,3,i,-1,-1
COc1ccc(/C=C/C(=O)NC(=S)NNC(=O)[C@H]2C[C@@H]2c2ccccc2)cc1OC,44*,1,-1,0,0,1
O=C(/C=C/c1ccccc1Cl)c1ccc(O)cc1,35*,-3,-2,-1,4,-1
CCN(C(=O)c1cc2c(s1)-c1ccccc1OC2)c1cc(OC)ccc1OC,21,2,-22,0,9,0
CCC(NC(=O)Cc1c(C)c2cc3c(cc2oc1=O)OC(C)(C)CC3)C(=O)O (centres undefined),23,+,2,i,-2,2
Cc1csc(Nc2nc(N)c(C(=O)Nc3ccccc3)o2)n1,35*,-1,5,i,1,1
COc1ccccc1N1CCN(C(=O)CSc2ncccc2-c2nc3ccccc3[nH]2)CC1,6,27*,2,-2,-1,-4
CCOC(=O)C1CCCN(C(=O)c2cc(-c3ccncc3)nc3ccccc23)C1 (centres undefined),3,1,0,i,·,1
Nc1ccc2[nH]ncc2c1,2,26,3,10,61*,-4
O=C1Nc2ccccc2C1=Nc1ccc2[nH]c3ccccc3c2c1,18,41*,·,i,·,·
O=C(Cc1ccc(NC(=O)C2CCN(C(=O)C3CCC3)CC2)cc1)Nc1cccc(C(=O)N2CCCC2)c1,3,-1,·,i,·,·
COc1cc(OC)cc(-c2c(C#Cc3ccsc3)c3cc(-c4ccc(OC)nc4)ccc3n2C)c1,44*,18,-26,i,·,1
Cc1ccc(-c2cc(C)nc3ncnn23)cc1,10,16,8,i,0,1
CCCCn1c(=O)nc2n(-c3ccc(C)cc3)c3ccccc3cc-2c1=O,-12,11,0,0,-20,0
O=C(N/N=C/C(Br)=C/c1ccccc1)c1cnccn1,37*,0,2,i,2,-1
Cc1ccc(C(=O)CSc2nc(N)cc(=O)[nH]2)cc1,-2,1,1,0,-1,0
Cc1ccc(OCC(=O)N/N=C\c2c(C)n(C)c3ccccc23)c([N+](=O)[O-])c1,31*,2,8,-7,-1,0
COC(=O)C1=CN(Cc2ccc(OC)c(OC)c2)C=C(C(=O)OC)C1c1cccc(F)c1,1,123*,0,-1,·,0
Cn1c(=O)c2cc(NC(=S)NC3CCCCC3)ccc2n1Cc1ccc(F)cc1,12,17,·,0,·,·
CC(C)OC(=O)/C(=C/c1ccc2c(c1)c1ccccc1n2C)NC(=O)c1ccccc1,34*,0,-26,-1,1,0
COc1cc(/C=C2\SC(=S)N(CCC(=O)N3CCCCC3)C2=O)cc(OC)c1OC,2,-1,6,0,12,2
CN1CCN(C2=C(Cl)C(=O)c3ccccc3C2=O)CC1,13,-4,·,·,·,·
CC(C)n1cc2c(N)ncnc2n1,-9,-1,·,i,·,·
SMILES,GDH-TPI counter,FBA Mtb inh,Rv3671c protease,Vc quorum ag,RecA intein inh,UGM FP inh
O=C(NCc1ccco1)c1ccc(-c2ccc(F)c(F)c2)c2ccoc12,-10,-1,·,0,·,·
COCCNC(=O)/C(C#N)=C1\N=C(NC(=O)c2ccco2)c2ccccc21,45*,3,·,0,·,·
CCOC(=O)c1c(-c2ccccc2)c2cc(OC)ccc2n1CCCN(C)C,6,17,6,i,1,0
CC1=CC(c2ccccc2)n2nc(N3C(=O)c4ccccc4C3=O)nc2N1 (centres undefined),2,30*,1,0,-2,-5
N#Cc1ccc(OCC(=O)N2CCN(C(=O)c3ccco3)CC2)cc1,-5,0,7,0,·,0
CCOc1ccc(C(C(=O)NC(C)(C)C)N(CCOC)C(=O)CCC(=O)Nc2nccs2)cc1 (centres undefined),-12,0,3,0,2,1
CCOC(=O)NC(=O)/C(C#N)=C\Nc1ccc(Cl)cc1Cl,4,2,4,0,1,0
C/C(=N\NC(=O)c1ccccc1)c1ccc(N2CCOCC2)cc1,31*,-10,4,-3,2,0
CCN(CC)c1ccc(C=Nc2ccc(N(C)C)cc2)c(O)c1,54*,-3,-24,i,-3,0
CCN(CC)S(=O)(=O)c1ccc(S(=O)(=O)N2CCCC(C(=O)NC3CC3)C2)cc1 (centres undefined),3,0,0,0,5,1
CCOC(=O)c1ccc(COC(=O)c2cc3ccccc3oc2=O)o1,12,8,-7,1,·,-2
O=C1c2cccc3cccc(c23)C(=O)N1c1ccccc1Cl,33*,25,-7,i,-1,0
Clc1ccc(-c2ccc(CNCc3ccccn3)o2)cc1,11,4,-3,0,0,-2
Cc1ccccc1NCC(=O)N=Nc1c(O)[nH]c2ccc([N+](=O)[O-])cc12,36*,-3,4,0,3,-2
CCCC1C(C#N)=C(N)Oc2cc(C)n(C)c(=O)c21 (centres undefined),9,114*,0,0,0,1
COc1cc(/C=N/NC(=O)C(Cc2c[nH]c3ccccc23)NC(=O)OCc2ccccc2)cc([N+](=O)[O-])c1O (centres undefined),36*,-10,12,0,4,4
COc1ccc(CCNC(=O)Nc2nnc([C@H]3C[C@H](O)[C@@H](CO)O3)s2)cc1OC,-1,-1,·,i,·,·
CCNC(=S)Nc1ccc(NC(=O)c2ccccc2O)cc1,10,12,1,i,1,2
CC1(C)Cc2c(C#N)c(N3CCCC3)nc(-c3ccco3)c2CO1,8,6,9,0,-36,-1
CC1=CC(=C(C#N)C#N)C=C(C)N1CCN1CCNCC1,31*,-2,9,i,-10,-3
CCn1c2ccccc2c2cc(N)ccc21,1,6,6,i,4,-1
CC1=NN(c2ccccc2)C(=O)/C1=C/N(C)C,14,-2,-14,0,1,0
